Source: PubChem BioAssay AID1159580 (chemical genetic matrix, 2015)
In all, about 5,500 compounds went through this assay and about 2,000 (36%) were called active. Not shown: some 18% with an inconclusive outcome. Rule as the data show it: active = normalized growth mostly below about 0.91 (no sharp cut-off); inconclusive = no clear call, values can overlap the other calls; inactive = mostly above about 0.92. The list shows a part of the results.

Assay: chemical genetic growth profiling, strain panel (AID 1159580);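 also: tested at 20 µM; growth read once vehicle control cultures reached saturation at 30 °C; 1 = growth at the plate median or of vehicle wells; lower values mean less growth of the strain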
Details: growth OD
[1] = S. cerevisiae deletion strains, locus YDL101C, strain DUN1, hits give low values
[2] = S. cerevisiae deletion strains, locus YHR030C, strain SLT2, hits give low values
[3] = S. cerevisiae deletion strains, locus YAL013W, strain DEP1, hits give low values
[4] = S. cerevisiae deletion strains, locus YBR229C, strain ROT2, hits give low values
[5] = S. cerevisiae deletion strains, locus YCL061C, strain MRC1, hits give low values
[6] = S. cerevisiae deletion strains, locus YDR150W, strain NUM1, hits give low values
[7] = S. cerevisiae deletion strains, locus YEL061C, strain CIN8, hits give low values
[8] = S. cerevisiae deletion strains, locus YGR078C, strain PAC10, hits give low values
[9] = S. cerevisiae deletion strains, locus YHR087W, strain rtc3, hits give low values
[10] = S. cerevisiae deletion strains, locus YJR043C, strain POL32, hits give low values
[11] = S. cerevisiae deletion strains, locus YLR039C, strain RIC1, hits give low values
[12] = S. cerevisiae deletion strains, locus YLR058C, strain SHM2 (second series), hits give low values
[13] = S. cerevisiae deletion strains, locus YLR085C, strain ARP6, hits give low values
[14] = S. cerevisiae deletion strains, locus YLR262C, strain YPT6, hits give low values
[15] = S. cerevisiae deletion strains, locus YML094W, strain GIM5, hits give low values
[16] = S. cerevisiae deletion strains, locus YMR219W, strain ESC1, hits give low values
[17] = S. cerevisiae deletion strains, locus YMR263W, strain SAP30, hits give low values
[18] = S. cerevisiae deletion strains, locus YNL153C, strain GIM3, hits give low values
[19] = S. cerevisiae deletion strains, locus YNL298W, strain CLA4 (second series), hits give low values
[20] = S. cerevisiae deletion strains, locus YNL322C, strain KRE1, hits give low values
[21] = S. cerevisiae deletion strains, locus YNR030W, strain Alg12, hits give low values
[22] = S. cerevisiae deletion strains, locus YPL055C, strain LGE1, hits give low values
[23] = S. cerevisiae deletion strains, locus YPL241C, strain CIN2, hits give low values
[24] = S. cerevisiae deletion strains, locus YPR135W, strain CTF4, hits give low values
[25] = S. cerevisiae deletion strains, locus YJR075W, strain HOC1, hits give low values

Measured: normalized growth

CC(C)(C)c1cc(C(=O)NNc2cccc(Cl)c2)n(Cc2ccccc2)n1
active: S. cerevisiae deletion strains, locus YLR113W, strain HOG1, hits give low values 0.787
inactive: S. cerevisiae deletion strains, locus YAR019C, strain CDC15, hits give low values 0.98 | S. cerevisiae deletion strains, locus YBL105C, strain PKC1, hits give low values 0.978 | S. cerevisiae deletion strains, locus YBR135W, strain CKS1, hits give low values 0.983 | S. cerevisiae deletion strains, locus YBR136W, strain MEC1, hits give low values 0.973 | S. cerevisiae deletion strains, locus YBR160W, strain CDC28, hits give low values 0.975 | S. cerevisiae deletion strains, locus YDL017W, strain CDC7, hits give low values 0.987 | S. cerevisiae deletion strains, locus YDL028C, strain MPS1, hits give low values 0.975 | [1] 0.955 | S. cerevisiae deletion strains, locus YDL108W, strain KIN28, hits give low values 0.978 | S. cerevisiae deletion strains, locus YDL132W, strain cdc53, hits give low values 0.969 | S. cerevisiae deletion strains, locus YDL214C, strain PRR2, hits give low values 0.917 | S. cerevisiae deletion strains, locus YDR052C, strain DBF4, hits give low values 0.976 | S. cerevisiae deletion strains, locus YDR054C, strain cdc34, hits give low values 0.979 | S. cerevisiae deletion strains, locus YDR226W, strain ADK1, hits give low values 0.985 | S. cerevisiae deletion strains, locus YDR477W, strain SNF1, hits give low values 0.923 | S. cerevisiae deletion strains, locus YER123W, strain YCK3, hits give low values 0.832 | S. cerevisiae deletion strains, locus YER133W, strain GLC7, hits give low values 0.926 | S. cerevisiae deletion strains, locus YFL009W, strain cdc4, hits give low values 0.992 | S. cerevisiae deletion strains, locus YFL029C, strain CAK1, hits give low values 0.939 | S. cerevisiae deletion strains, locus YFR003C, strain YPI1, hits give low values 0.99 | S. cerevisiae deletion strains, locus YFR019W, strain FAB1, hits give low values 0.911 | S. cerevisiae deletion strains, locus YFR028C, strain CDC14, hits give low values 0.974 | S. cerevisiae deletion strains, locus YGR040W, strain KSS1, hits give low values 0.906 | S. cerevisiae deletion strains, locus YGR052W, strain FMP48, hits give low values 0.922 | S. cerevisiae deletion strains, locus YGR092W, strain DBF2, hits give low values 0.822 | [2] 0.862 | S. cerevisiae deletion strains, locus YHR079C, strain IRE1, hits give low values 0.927 | S. cerevisiae deletion strains, locus YHR082C, strain KSP1, hits give low values 0.962 | S. cerevisiae deletion strains, locus YHR205W, strain SCH9, hits give low values 0.894 | S. cerevisiae deletion strains, locus YIL147C, strain SLN1, hits give low values 0.981 | S. cerevisiae deletion strains, locus YJL095W, strain BCK1, hits give low values 0.825 | S. cerevisiae deletion strains, locus YJL128C, strain PBS2, hits give low values 0.956 | S. cerevisiae deletion strains, locus YJL157C, strain FAR1, hits give low values 0.892 | S. cerevisiae deletion strains, locus YJR016C, strain ILV3, hits give low values 0.985 | S. cerevisiae deletion strains, locus YJR066W, strain TOR1 (second series), hits give low values 0.884 | S. cerevisiae deletion strains, locus YJR066W, strain TOR1, hits give low values 0.935 | S. cerevisiae deletion strains, locus YKL048C, strain ELM1, hits give low values 0.889 | S. cerevisiae deletion strains, locus YKL067W, strain YNK1, hits give low values 0.935 | S. cerevisiae deletion strains, locus YKL101W, strain HSL1, hits give low values 0.917 | S. cerevisiae deletion strains, locus YKL193C, strain SDS22, hits give low values 0.96 | S. cerevisiae deletion strains, locus YKL203C, strain TOR2, hits give low values 1.01 | S. cerevisiae deletion strains, locus YLR133W, strain CKI1, hits give low values 0.882 | S. cerevisiae deletion strains, locus YLR403W, strain SFP1, hits give low values 0.913 | S. cerevisiae deletion strains, locus YML070W, strain DAK1, hits give low values 0.887 | S. cerevisiae deletion strains, locus YMR001C, strain CDC5, hits give low values 0.975 | S. cerevisiae deletion strains, locus YMR205C, strain PFK2 (second series), hits give low values 0.923 | S. cerevisiae deletion strains, locus YMR277W, strain FCP1, hits give low values 0.988 | S. cerevisiae deletion strains, locus YNL006W, strain LST8, hits give low values 0.986 | S. cerevisiae deletion strains, locus YNL020C, strain ARK1, hits give low values 0.887 | S. cerevisiae deletion strains, locus YNL161W, strain CBK1, hits give low values 0.978 | S. cerevisiae deletion strains, locus YNL183C, strain NPR1, hits give low values 0.965 | S. cerevisiae deletion strains, locus YNL207W, strain RIO2, hits give low values 0.974 | S. cerevisiae deletion strains, locus YNL222W, strain SSU72, hits give low values 0.982 | S. cerevisiae deletion strains, locus YNL307C, strain MCK1 (second series), hits give low values 0.816 | S. cerevisiae deletion strains, locus YOL078W, strain AVO1, hits give low values 0.96 | S. cerevisiae deletion strains, locus YOL136C, strain PFK27, hits give low values 0.86 | S. cerevisiae deletion strains, locus YOR061W, strain CKA2, hits give low values 0.847 | S. cerevisiae deletion strains, locus YOR119C, strain RIO1, hits give low values 0.978 | S. cerevisiae deletion strains, locus YOR231W, strain MKK1, hits give low values 0.869 | S. cerevisiae deletion strains, locus YOR329C, strain SCD5, hits give low values 0.978 | S. cerevisiae deletion strains, locus YPL031C, strain PHO85, hits give low values 0.94 | S. cerevisiae deletion strains, locus YPL153C, strain RAD53, hits give low values 0.925 | S. cerevisiae deletion strains, locus YPL204W, strain HRR25, hits give low values 0.889 | S. cerevisiae deletion strains, locus YPL209C, strain IPL1, hits give low values 0.972 | S. cerevisiae deletion strains, locus YPL256C, strain CLN2, hits give low values 0.863 | S. cerevisiae deletion strains, locus YPR025C, strain CCL1, hits give low values 0.981 | S. cerevisiae deletion strains, locus YPR106W, strain ISR1, hits give low values 0.969 | S. cerevisiae deletion strains, locus YPR111W, strain DBF20, hits give low values 0.978 | S. cerevisiae deletion strains, strain NNK1, hits give low values 0.961 | S. cerevisiae deletion strains, strain TSCII, hits give low values 0.966

Cc1cc(C)c(Cn2nc(C(C)(C)C)cc2C(=O)Nc2cccc(C(F)(F)F)c2)c(C)c1
inactive: [3] 0.991 | [4] 1.06 | [5] 0.99 | [1] 0.999 | [6] 1.16 | [7] 0.986 | [8] 0.998 | [2] 1.1 | [9] 0.999 | [10] 0.927 | [11] 1.02 | [12] 1 | [13] 1.01 | [14] 1.02 | [15] 1 | [16] 0.998 | [17] 0.988 | [18] 1 | [19] 1.02 | [20] 0.992 | [21] 0.994 | S. cerevisiae deletion strains, locus YOL006C, strain TOP1, hits give low values 1.06 | [22] 1.05 | [23] 0.995 | [24] 1.07 | S. cerevisiae strains, strain wild type, hits give low values 1

CC(C)(C)c1cc(C(=O)NNC(=O)c2cc(C(F)(F)F)cc(C(F)(F)F)c2)n(Cc2ccc(F)cc2)n1
inactive: [3] 0.979 | [4] 1.03 | [5] 1.04 | [1] 0.964 | [6] 1.01 | [7] 0.979 | [8] 1.01 | [2] 1 | [9] 0.994 | [10] 0.997 | [25] 1.08 | [11] 1.02 | [12] 1.04 | [13] 0.999 | [14] 1.02 | [15] 0.987 | [16] 1 | [17] 1.02 | [18] 1 | [19] 0.984 | [20] 0.99 | [21] 0.997 | [22] 0.976 | [23] 1.01 | [24] 0.927

Cc1cccc(Cn2nc(C(C)(C)C)cc2C(=O)O)c1
inactive: [3] 0.96 | [4] 0.96 | [5] 1 | [1] 0.978 | [6] 0.98 | [7] 0.998 | [8] 0.97 | [2] 1.03 | [9] 0.949 | S. cerevisiae deletion strains, locus YJL187C, strain SWE1, hits give low values 0.973 | [10] 0.971 | [25] 0.963 | S. cerevisiae deletion strains, locus YKL190W, strain CNB1, hits give low values 0.982 | [11] 0.882 | [12] 0.969 | [13] 1.02 | [14] 0.905 | [15] 1 | [16] 0.946 | [17] 0.998 | [18] 0.985 | [19] 0.997 | [20] 0.946 | [21] 1 | [22] 0.978 | [23] 1.01 | [24] 0.986
